Compounds without any hit were thinned out: in the full panel of roughly 79,000, 15% have a hit. The source made the active and inactive calls. Cut-off read from the data, not from the text of the source: active = growth inhibition above about 70%; inactive = the rest.
What was measured:
[1] = NCI Yeast Anticancer Drug Screen. Data for the rad52 strain (AID 147);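 note: 0% = growth of vehicle-treated control cultures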; conditions: S. cerevisiae rad52 mutant growth inhibition, stronger effect = higher value
Summary of the method: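 Genetically altered yeast (DNA damage repair defect) treated with compound; inhibition calculated relative to vehicle.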

[2] = NCI Yeast Anticancer Drug Screen. Data for the wt1 strain (AID 149);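 note: 0% = growth of vehicle-treated wt1 cultures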; conditions: S. cerevisiae wt1 strain (SPY 50644) growth inhibition, stronger effect = higher value
Summary of the method: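 Using yeast strain wt1, compound-induced growth inhibition was determined against vehicle-treated cultures.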

[3] = NCI Yeast Anticancer Drug Screen. Data for the rad50EPP+ strain (AID 151);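 note: 0% = growth of vehicle-treated control cultures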; conditions: S. cerevisiae rad50 mutant strain, stronger effect = higher value
Summary of the method: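 Strain rad50EPP+; compound exposure; % growth inhibition vs vehicle.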

[4] = NCI Yeast Anticancer Drug Screen. Data for the mgt1 strain (AID 153); conditions: S. cerevisiae mgt1 mutant growth inhibition, stronger effect = higher value
Summary of the method: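 Read-out: yeast growth inhibition vs vehicle control. Strain mgt1, drawn from a panel altered in DNA damage repair or cell cycle control.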

[5] = NCI Yeast Anticancer Drug Screen. Data for the rad50 strain (AID 155);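 note: 0% = growth of vehicle-only cultures of the same strain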; conditions: S. cerevisiae rad50 strain growth inhibition, stronger effect = higher value
Summary of the method: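 Relative growth inhibition (compound vs vehicle) was measured in yeast with a defined repair-gene alteration.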

[6] = NCI Yeast Anticancer Drug Screen. Data for the mec2-1 strain (AID 157); conditions: S. cerevisiae mec2-1 strain, stronger effect = higher value
Summary of the method: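 Cells of the genetically defined mec2-1 yeast strain are incubated with test compound. Inhibition of growth is calculated against vehicle-treated controls.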

[7] = NCI Yeast Anticancer Drug Screen. Data for the rad14 strain (AID 159);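 note: 0% = growth of vehicle-treated control cultures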; conditions: S. cerevisiae rad14 strain growth inhibition, stronger effect = higher value
Summary of the method: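 Screen for anticancer potential: a yeast strain altered in DNA damage repair is grown with compound, and reduced growth is quantified against vehicle controls.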

[8] = NCI Yeast Anticancer Drug Screen. Data for the sgs1 mgt1 strain (AID 161);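 note: 0% = growth of cultures given vehicle only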; conditions: S. cerevisiae sgs1 mgt1 strain, stronger effect = higher value
Summary of the method: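 Mutant yeast exposed to compound; growth scored against vehicle-only wells.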

[9] = NCI Yeast Anticancer Drug Screen. Data for the CLN2oe strain (AID 163);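 note: 0% = growth of vehicle-only control cultures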; conditions: S. cerevisiae CLN2oe strain, stronger effect = higher value
Summary of the method: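 Strain altered in cell-cycle control, incubated with compound; growth compared to solvent-treated controls.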

[10] = NCI Yeast Anticancer Drug Screen. Data for the cln2 rad14 strain (AID 165);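 note: 0% = growth equal to vehicle treated cultures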; conditions: S. cerevisiae cln2 rad14 strain, stronger effect = higher value
Summary of the method: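 The screen exposed genetically defined yeast (cln2 rad14) to test compounds and scored growth inhibition relative to vehicle-treated controls.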

[11] = NCI Yeast Anticancer Drug Screen. Data for the bub3 strain (AID 167); conditions: S. cerevisiae bub3 mutant strain, stronger effect = higher value
Summary of the method: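 Screening used yeast with an engineered genetic alteration affecting cell cycle control. Compound-exposed cultures were compared with vehicle cultures, and reduced growth was taken as inhibition.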

[12] = NCI Yeast Anticancer Drug Screen. Data for the mlh1 strain (AID 171);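 note: 0% = growth of vehicle-treated control cultures of the same strain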; conditions: S. cerevisiae mlh1 strain growth inhibition, stronger effect = higher value
Summary of the method: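 Yeast screen: mutant strain plus compound, growth scored against vehicle control wells.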

[13] = NCI Yeast Anticancer Drug Screen. Data for the sgs1 strain (AID 173);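 note: 0% = growth of vehicle-only control cultures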; conditions: S. cerevisiae sgs1 mutant, stronger effect = higher value
Summary of the method: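 Inhibition of yeast growth served as the measure. The mutant strain was treated with each compound, and growth was normalised to cultures receiving vehicle alone.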

[14] = NCI Yeast Anticancer Drug Screen. Data for the mlh1 rad18 strain (AID 175); conditions: S. cerevisiae mlh1 rad18 strain growth inhibition, stronger effect = higher value
Summary of the method: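 Compound-treated yeast growth, normalised to vehicle controls. Strain bears defined DNA repair mutations.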

[15] = NCI Yeast Anticancer Drug Screen. Data for the wt2 strain (AID 169);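 note: 0% = growth of vehicle-treated yeast cultures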; conditions: S. cerevisiae wt2 strain growth inhibition, stronger effect = higher value
Summary of the method: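 Steps: yeast strain treated with compound; growth recorded; inhibition calculated relative to cultures given vehicle alone.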

[16] = NCI Yeast Anticancer Drug Screen. Data for the rad18 strain (AID 177); conditions: S. cerevisiae rad18 mutant growth inhibition, stronger effect = higher value
Summary of the method: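 Inhibition values reflect reduced yeast growth compared with vehicle-treated controls, using a strain engineered with a DNA damage repair defect.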

[17] = at 5.0 µM (retest, dose inferred, filed as 0.5)
[18] = at 50.0 µM (retest, dose inferred, filed as 5.0)

Measured: growth inhibition

NC(N)=NS(=O)(=O)c1ccc(Nc2c3ccccc3nc3c(C(=O)NCCO)cccc23)cc1
inactive: [1]; at 1.2 µM 1% | [1]; at 3.7 µM 3% | [1]; at 11.0 µM 4% | [1]; at 33.0 µM 17% | [2]; at 1.2 µM 1% | [2]; at 3.7 µM 1% | [2]; at 11.0 µM 2% | [2]; at 33.0 µM -1% | [2]; at 100.0 µM 5% | [3]; at 1.2 µM -1% | [3]; at 3.7 µM -5% | [3]; at 11.0 µM -5% | [3]; at 33.0 µM 5% | [3]; at 100.0 µM 37% | [4]; at 1.2 µM -1% | [4]; at 3.7 µM -4% | [4]; at 11.0 µM -3% | [4]; at 33.0 µM 12% | [4]; at 100.0 µM 38% | [5]; at 1.2 µM 0% | [5]; at 3.7 µM 0% | [5]; [17] -11% | [5]; at 11.0 µM 3% | [5]; at 33.0 µM 16% | [5]; at 50.0 µM 69.4% | [6]; at 1.2 µM -3% | [6]; at 3.7 µM 0% | [6]; [17] -4% | [6]; at 11.0 µM -2% | [6]; at 33.0 µM 1% | [6]; [18] -2% | [6]; at 50.0 µM -21.9% | [6]; at 100.0 µM 33% | [7]; at 1.2 µM 0% | [7]; at 3.7 µM -1% | [7]; at 11.0 µM -2% | [7]; at 33.0 µM 2% | [7]; at 100.0 µM 17% | [8]; [17] 2% | [8]; [18] 20% | [8]; at 50.0 µM 20.4% | [9]; at 1.2 µM 2% | [9]; at 3.7 µM 0% | [9]; at 11.0 µM 4% | [9]; at 33.0 µM -6% | [9]; at 100.0 µM 11% | [10]; [17] 16% | [10]; [18] 17% | [10]; at 50.0 µM -5.1% | [11]; at 1.2 µM -4% | [11]; at 3.7 µM -1% | [11]; [17] -12% | [11]; at 11.0 µM -4% | [11]; at 33.0 µM -4% | [11]; [18] 33% | [11]; at 50.0 µM -1.35% | [11]; at 100.0 µM 7% | [12]; at 1.2 µM -2% | [12]; at 3.7 µM 0% | [12]; at 11.0 µM 1% | [12]; at 33.0 µM 1% | [12]; at 100.0 µM 48% | [13]; at 1.2 µM -1% | [13]; at 3.7 µM 0% | [13]; at 11.0 µM 0% | [13]; at 33.0 µM 5% | [13]; at 100.0 µM 43% | [14]; [17] -1% | [14]; [18] 40% | [14]; at 50.0 µM 46%
active: [1]; at 100.0 µM 82% | [5]; [18] 73% | [5]; at 100.0 µM 73%

N#CC1=C(N)N(/N=C/c2ccccc2)C(c2ccccc2)C1(C#N)C#N (stereo unspecified)
inactive: [1]; at 1.2 µM 15% | [1]; at 3.7 µM 41% | [2]; at 1.2 µM 12% | [2]; at 3.7 µM 12% | [2]; at 11.0 µM 10% | [2]; at 33.0 µM 55% | [2]; at 100.0 µM 58% | [3]; at 1.2 µM 20% | [3]; at 3.7 µM 14% | [3]; at 11.0 µM 8% | [3]; at 33.0 µM 23% | [3]; at 100.0 µM 5% | [4]; at 1.2 µM 8% | [4]; at 3.7 µM 33% | [5]; at 1.2 µM 5% | [5]; at 3.7 µM 17% | [5]; [17] 16% | [5]; at 11.0 µM 66% | [5]; at 50.0 µM 39.9% | [6]; at 1.2 µM 9% | [6]; at 3.7 µM 31% | [6]; [17] 4% | [6]; at 50.0 µM 58.5% | [7]; at 1.2 µM 4% | [7]; at 3.7 µM 19% | [7]; at 11.0 µM 45% | [8]; [17] 5% | [9]; at 1.2 µM 25% | [9]; at 3.7 µM 40% | [9]; at 11.0 µM 64% | [10]; [17] -4% | [10]; [18] 46% | [10]; at 50.0 µM 45.7% | [11]; at 1.2 µM 9% | [11]; at 3.7 µM 21% | [11]; [17] 13% | [11]; at 50.0 µM 65.7% | [15]; at 1.2 µM -9% | [15]; at 3.7 µM 51% | [12]; at 1.2 µM 13% | [12]; at 3.7 µM 27% | [14]; [17] 14% | [14]; at 50.0 µM 63.5% | [16]; at 1.2 µM 3% | [16]; at 3.7 µM 22%
active: [1]; at 11.0 µM 78% | [1]; at 33.0 µM 90% | [1]; at 100.0 µM 84% | [4]; at 11.0 µM 84% | [4]; at 33.0 µM 96% | [4]; at 100.0 µM 95% | [5]; at 33.0 µM 90% | [5]; [18] 83% | [5]; at 100.0 µM 87% | [6]; at 11.0 µM 72% | [6]; at 33.0 µM 91% | [6]; [18] 87% | [6]; at 100.0 µM 87% | [7]; at 33.0 µM 89% | [7]; at 100.0 µM 90% | [8]; [18] 76% | [8]; at 50.0 µM 76.6% | [9]; at 33.0 µM 88% | [9]; at 100.0 µM 93% | [11]; at 11.0 µM 77% | [11]; at 33.0 µM 93% | [11]; [18] 88% | [11]; at 100.0 µM 95% | [15]; at 11.0 µM 94% | [15]; at 33.0 µM 86% | [15]; at 100.0 µM 87% | [12]; at 11.0 µM 79% | [12]; at 33.0 µM 95% | [12]; at 100.0 µM 93% | [14]; [18] 89% | [16]; at 11.0 µM 81% | [16]; at 33.0 µM 89% | [16]; at 100.0 µM 89%

Cn1c(=O)c2c(nc(N)n2C2OC(CO)C(O)C2O)n(C)c1=O (stereo unspecified)
inactive: [1]; at 1.2 µM -2% | [1]; at 3.7 µM -1% | [1]; at 11.0 µM -4% | [1]; at 33.0 µM -4% | [1]; at 100.0 µM 0% | [2]; at 1.2 µM -1% | [2]; at 3.7 µM -1% | [2]; at 11.0 µM -2% | [2]; at 33.0 µM -2% | [2]; at 100.0 µM 1% | [3]; at 1.2 µM -1% | [3]; at 3.7 µM 1% | [3]; at 11.0 µM 1% | [3]; at 33.0 µM -1% | [3]; at 100.0 µM 2% | [4]; at 1.2 µM -1% | [4]; at 3.7 µM -2% | [4]; at 11.0 µM 7% | [4]; at 33.0 µM -7% | [4]; at 100.0 µM 0% | [5]; at 1.2 µM -2% | [5]; at 3.7 µM 0% | [5]; [17] 17% | [5]; at 11.0 µM -11% | [5]; at 33.0 µM -1% | [5]; [18] 22% | [5]; at 100.0 µM 1% | [6]; at 1.2 µM 0% | [6]; at 3.7 µM 1%
active: [5]; at 50.0 µM 87.4%

From PubChem BioAssay (NCI)
